From PubChem BioAssay
Compounds with a hit are over-represented: about 9.9% of the library has one in this group of screens.
Tau fibril ThT = inhibitors of human tau fibril formation, thioflavin T binding. Potency, µM (highest dose often 57.4 µM), for inactives: top-dose activity, negative = inhibition, most hits filed as inhibitors. recombinant tau K18 P301L, heparin-induced fibrillization, ThT fluorescence. 270,000 tested, 2.1% active. P10636. AID 1460; further: nearly all actives have a fitted effect of over 55% in size
Target sequence (P10636 561-689 P618L limits assumed): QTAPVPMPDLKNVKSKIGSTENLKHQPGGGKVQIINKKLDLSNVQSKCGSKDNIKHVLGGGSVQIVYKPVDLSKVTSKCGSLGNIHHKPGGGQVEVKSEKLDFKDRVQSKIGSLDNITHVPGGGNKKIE
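ThT emission at 510 nm, taken 1 hr after adding 30 uM dye, quantifies aggregates formed when 20 uM heparin acts on human tau K18 P301L for 6 hr at 37 C.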
Tau FP inhib = tau fibrillization inhibition (FP); P10636; K18 P301L tau heparin fibrillization, Alexa594 FP, 6 h; Potency, µM (top dose mostly 57.7 µM), for the others: at the highest dose activity, negative = inhibition, hits mostly inhibitors; 280,000 tested, 0.39% active; AID 1468; further: nearly all actives have a fitted effect of over 55% in size
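K18 P301L tau (15 uM unlabeled/0.24 uM Alexa 594-labeled, final) + compound + heparin 20 uM final; 100 mM NaOAc pH 7; 6 hr 37 C; ThT 30 uM final added, 1 hr RT; FP ex 555/em 632 nm.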
JMJD2E inh = JMJD2E (human) inhibition. AID 2147. Potency, µM (highest dose often 57.1 µM), inactives show at the top dose activity change, negative = inhibition, actives largely listed as inhibitors. B2RXH2. 230,000 tested, 1.6% active. JMJD2E catalytic domain, FDH-coupled NADH fluorescence (FDH is formaldehyde dehydrogenase);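 further: 0% = wells with enzyme and -100% = buffer wells without enzyme; nearly all actives have a fitted effect of over 50% in size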
Target sequence (B2RXH2 1-337 limits assumed): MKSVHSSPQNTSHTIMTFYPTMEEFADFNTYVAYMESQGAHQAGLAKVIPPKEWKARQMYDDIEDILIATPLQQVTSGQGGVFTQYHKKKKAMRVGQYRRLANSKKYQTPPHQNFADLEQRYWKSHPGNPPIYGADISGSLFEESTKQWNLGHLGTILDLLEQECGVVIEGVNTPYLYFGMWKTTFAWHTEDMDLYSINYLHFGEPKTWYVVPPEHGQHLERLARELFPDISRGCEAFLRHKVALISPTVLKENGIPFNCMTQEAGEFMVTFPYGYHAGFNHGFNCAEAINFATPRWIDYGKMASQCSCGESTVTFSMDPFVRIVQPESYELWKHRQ
ALDH1A1 block = ALDH1A1 (human) enzyme inhibition; 220,000 tested, 7.3% active; AID 1030; Potency, µM (series often up to 75.3 µM), for the others: at the highest dose activity, negative = inhibition, hits mostly inhibitors; Purified ALDH1A1, NADH fluorescence, propionaldehyde substrate; P00352; active means well fitted inhibition curve with a large enough effect, not every such curve was filed as active; inconclusive means small, poorly fitted or top-dose-only effect, or another doubt; inactive means no such curve, though single readings can be large or run the other way;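 further: plate controls were no enzyme wells and a reference inhibitor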
HPGD block = blocks human HPGD enzyme activity | P15428 | purified HPGD, NADH fluorescence kinetic, PGE2 substrate | Potency, µM, inactives show top-dose activity change, negative = inhibition, hits mostly inhibitors | 150,000 tested, 4.3% active; active means well fitted inhibition curve with a large enough effect, not every such curve was filed as active; inconclusive means small, poorly fitted or top-dose-only effect, or another doubt; inactive means no such curve, though single readings can be large or run the other way
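20 nM HPGD preincubated 15 min at room temperature with compound in 50 mM Tris-HCl pH 8, 0.01% Tween 20. Started with 1 mM NAD+ and 30 uM prostaglandin E2; NADH fluorescence (360/450 nm) read 5 times over 30-s intervals, last minus first.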
Tau fluor counter = counter-screen for tau fibril formation inhibitors | Potency, µM (top dose mostly 57.7 µM), for the others: top-dose activity change, negative = decrease | AID 1463 | tau K18 P301L Alexa594 fluorescence, heparin fibrillization | 280,000 tested, 0.93% active; further: nearly all actives have a fitted effect of over 55% in size
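Human tau K18 P301L (15 uM unlabeled, 0.24 uM Alexa 594-labeled) in 100 mM sodium acetate pH 7 with 20 uM heparin, 6 hr at 37 C. ThT 30 uM added, 1 hr ambient; Alexa 594 FP and total fluorescence read at 555/632 nm.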
Numbers without * were called inactive; ? = inconclusive; · = no result given; [ ] = another dose, or the depositor's remark. Unless noted, the call rests on the fitted dose curve; in most records, active means well fitted curve in the direction sought with a large enough effect; inconclusive means small, poorly fitted or top-dose-only effect, or another doubt; inactive means no such curve, though single readings can be large; an effect the other way counts as inactive or inconclusive. Unless noted, on the % scale 0 is the no-effect control and ±100 the full control effect; potency means the concentration at half of the fitted maximal effect.

SMILES	Tau fibril ThT	Tau FP inhib	JMJD2E inh	ALDH1A1 block	HPGD block	Tau fluor counter
CC1=NN(C(N)=S)C(=O)C1N=Nc1cccc2ccccc12 (stereo not given)	3.98µM*	-8.5%	-4.9%	14.1µM*	·	?
Cc1cccc(-c2nc3c4c(-c5ccccc5)c(-c5ccccc5)oc4ncn3n2)c1	0.3%	-2.9%	·	·	·	-1.7%
CCOC(=O)COc1ccc2ccccc2c1/C=C/[N+](=O)[O-]	?	-0.1%	-4.2%	12.6µM*	3.55µM*	4.9%
Cc1nn2c(C)c(C(=O)NCc3ccc(OC(C)C)cc3)cnc2c1-c1ccc(F)cc1	0.0%	8.5%	·	·	·	6.6%
Cc1ccc(CC(=O)Nc2ccc(F)c([N+](=O)[O-])c2)cc1C	-7.9%	7.4%	-15.5%	?	·	-28.6%
Cc1ccc(-n2nc(-c3cccs3)cc2C(=O)NCC2CCCO2)c(C)c1 (stereo not given)	-1.5%	-7.6%	-0.6%	20µM*	1µM*	1.7%
COc1cccc(/C=C/C(=O)OCC(=O)NCC2CCCO2)c1OC (stereo not given)	-0.2%	-4.8%	0.9%	6.8%	-16.8%	3.2%
CC1CCC2C(=O)N(c3cccc(OS(=O)(=O)c4ccccc4)c3)C(=O)C2C1 (stereo not given)	-7.3%	-13.9%	-0.9%	12.6µM*	-12.5%	-27.4%
O=C1C2C3C=CC(CC3)C2C(=O)N1/N=C/c1c[nH]c2ccccc12 (stereo not given)	-4.9%	6.4%	3.1%	?	·	-22.3%
COCC1=C2c3ccccc3[C@H](C[N+](=O)[O-])C(C(=O)OC)(C(=O)OC)CC2C2C(=O)N(c3ccccc3)C(=O)C2C1 (stereo not given in full)	-0.7%	3.0%	?	9.8%	-10.4%	-5.8%
COc1ccc(C2C(C#N)=C(N)Oc3c2sc2nc(C)cc(C)c32)cc1 (stereo not given)	25.1µM*	?	?	-0.7%	-5.7%	?
COc1ccc(-c2nnc(SCC(=O)Nc3ccc4c(c3)OCCO4)n2N)cc1OC	?	-1.5%	2.2%	4.9%	5.5%	-13.9%
CC(C)c1ccc(C2CC(=O)N3CN(Cc4ccco4)CSC3=C2C#N)cc1 (stereo not given)	22.4µM*	?	-23.4%	14.1µM*	15.8µM*	-24.4%
COc1ccc(Nc2ncc(C(=O)N3CCN(c4ccc(OC)cc4)CC3)c3ccccc23)cc1	?	?	·	·	·	14.1µM*[quencher]
CCOc1ccc(-n2c(SCC(=O)N3CCC(C)CC3)nc3c([nH]c4ccccc43)c2=O)cc1	12.8%	-1.3%	·	·	·	5.8%
Cc1ccc2c(c1)-c1onc(C(=O)N(C)c3ccc(F)cc3)c1CO2	10.3%	-8.7%	·	·	·	-23.7%
COc1ccccc1C1CCN(c2ccc(CO)cc2[N+](=O)[O-])CC1	14.1µM*	-0.7%	-27.6%	?	·	?
Cc1nc(SCC(=O)Nc2ccnc3ccccc23)n[nH]1	-14.1%	-7.2%	-4.5%	17.8µM*	-10.4%	-10.8%
Cc1cccc(C(=O)NC(=S)NNC(=O)c2ccccc2Cl)c1	?	-0.3%	?	22.4µM*	-3.2%	-7.0%
COC(=O)c1cc(Cl)ccc1NC(=O)Cn1c(C)cc(C)c(C#N)c1=O	-11.7%	-2.1%	·	·	·	-8.7%
CC1C=CCCOC1c1ccccc1 (stereo not given)	-6.2%[11.5 µM]	-3.0%[11.6 µM]	·	-1.7%[13.5 µM]	·	-4.9%[11.6 µM]
CCOC(=O)c1c(C)nc(C)c2c(=O)oc3ccccc3c12	-10.6%	3.9%	?	?	·	-17.0%
CCOc1cc([N+](=O)[O-])c2nc(N)sc2c1	20µM*	3.4%	-10.2%	·	·	-20.7%
O=C(CSCC(=O)Nc1nc(-c2ccc3c(c2)OCO3)cs1)Nc1nccs1	?	-4.8%	-3.9%	22.4µM*	·	?
CCCc1nc2sc3c(c2c(=O)n1NC(=O)c1ccco1)CC(C)(C)OC3	2.7%	-0.7%	-2.3%	?	-8.4%	-0.7%
CC(C)c1cc(=O)n2[nH]c(N)nc2n1	-5.6%	4.6%	6.9%	21.4%	·	7.2%
CCc1ccc(NC(=O)Nc2ccc3c(c2)N(C)C(=O)CS3)cc1	-18.1%	?	-5.7%	-18.0%	-8.8%	17.8µM*[quencher]
